BRCA1 expr up = activators of BRCA1 expression | MCF7-BRCA1-FFLuc reporter, luminescence, 48 h; response scale: scaled: vehicle 0%, 10 µM genistein 100% | Potency, µM (highest dose often 46.1 µM), for inactives: at the top dose activation, most hits filed as activators | 380,000 compounds, 1.1% hits | AID 624202; note: nearly all actives have a fitted effect of over 80% in size
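Luminescence from a BRCA1-driven firefly luciferase in MCF7 cells was read after 48 h compound exposure at 37 C. Data normalized against DMSO and a 10microM genistein activation control, then curve-fitted across the titration.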
B2AR arrestin = recruits beta-arrestin to the human beta2-adrenergic receptor. beta-arrestin recruitment to beta2AR, cell-based reporter. 330,000 compounds, 0.02% hits. P07550. AID 492947. Potency, µM (highest dose often 46.1 µM), inactives show at the highest dose activation, most hits filed as activators;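 note: 0% = DMSO controls and full agonism = EC100 isoproterenol or metaproterenol; nearly all actives have a fitted effect of over 65% in size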
Target sequence (P07550 whole entry, looked up): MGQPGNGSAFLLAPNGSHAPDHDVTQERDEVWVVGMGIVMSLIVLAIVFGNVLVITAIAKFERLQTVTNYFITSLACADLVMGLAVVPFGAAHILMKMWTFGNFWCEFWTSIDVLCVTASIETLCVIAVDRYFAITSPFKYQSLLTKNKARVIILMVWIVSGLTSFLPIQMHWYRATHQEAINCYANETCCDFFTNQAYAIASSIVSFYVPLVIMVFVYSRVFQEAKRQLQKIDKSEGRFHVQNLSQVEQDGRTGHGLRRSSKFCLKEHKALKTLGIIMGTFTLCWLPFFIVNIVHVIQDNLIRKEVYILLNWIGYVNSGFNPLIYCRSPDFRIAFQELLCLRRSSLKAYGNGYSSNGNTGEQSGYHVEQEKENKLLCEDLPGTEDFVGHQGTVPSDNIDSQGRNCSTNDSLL
Mito fusion yeast = mitochondrial division inhibition or fusion activation; Potency, µM (top dose mostly 46.1 µM), for the others: at the highest dose growth rescue (activation), hits mostly activators; 320,000 compounds, 0.23% hits; AID 485298; S. cerevisiae fusion-defective mutant growth rescue, CellTiterGlo 48 h; note: % of control where 0% means no effect; nearly all actives have a fitted effect of over 45% in size
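Temperature-sensitive fusion-defective S. cerevisiae (e.g. fzo1-1, mgm1-5) were grown with compound in YPEG medium (3% ethanol, 3% glycerol) for 48 hours at 37C. Growth rescue was measured as viability by CellTiterGlo luminescence after 10 minutes at ambient.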
ERG Ets-DNA blk = inhibitors of human ERG Ets domain-DNA interaction; P11308; AID 624246; Potency, µM (titrated, usually from 76.9 µM), without a hit: at the top dose FP activity, negative = inhibition, most hits filed as inhibitors; 370,000 compounds, 0.028% hits; fluorescence polarization, His-ERG Ets domain / labelled DNA; active = well fitted inhibition curve with a large enough effect in the polarisation, with a control signal flat; inconclusive = small, poorly fitted or top-dose-only effect, or effect the other way, or a change in a side signal; inactive = no such curve, though single readings can be large or run the other way; the % refers to the polarisation;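 note: polarization taken with two DNA probes labelled with fluorescein and Texas red; % of control where 0% means no effect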
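His-tagged ERG Ets domain (1 uM in the protein solution; 300mM KCl, 50mM Tris-HCl, 1mM EDTA, 1mM DTT, pH 7.5) received compound, then a probe mix of 5 nM fluorescein-DNA and 100nM Texas-615-DNA. Fluorescence polarization was read for both dyes.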
The depositor's hits bear a star; ? = inconclusive; nt = no result given; [ ] = dose if it differs, or a comment. Shown are actives, neighbours in structure and some others; about 1.2% of the full set was active somewhere. Unless noted, calls come from the whole dose curve; as a rule, active = well fitted curve in the direction sought with a large enough effect; inconclusive = small, poorly fitted or top-dose-only effect, or another doubt; inactive = no such curve, though single readings can be large; an effect the other way counts as inactive or inconclusive. Potency is the fitted concentration of half-maximal effect.

SMILES	BRCA1 expr up	B2AR arrestin	Mito fusion yeast	ERG Ets-DNA blk
COc1ccc(CCNC(=O)Cn2cc(C(=O)c3ccccc3)c(=O)c3ccc(C)nc32)cc1OC	nt	nt	nt	-2%
O=C(NCCNC(=O)Nc1ccc(Cl)cc1)Nc1ccc(Cl)cc1	-14%	nt	nt	4%
COc1cccc(C(=O)NC2=NCCS2)c1OC	13µM*	0%	2%	-3%
COc1ccccc1-c1nnc(C2CCN(C(=O)c3cccc(Cl)c3)CC2)o1	nt	nt	nt	9%
Cc1ccc(SCc2ccc(C(=O)Nc3nccs3)o2)cc1	?	0%	10%	4%
NNC(=O)c1cc2c(ccc3ccccc32)o1	-13%	0%	-6%	-14%
Cc1noc(C)c1CSc1ccccc1C(=O)O	-3%	0%	-17%	-8%
Cc1cc(C(Br)(Br)Br)nc2ccccc12	-67%	nt	nt	nt
O=C(Nc1cccc(O)c1)c1cc(-c2cccs2)on1	43%	0%	23%	-15%
CC(C)Cc1ccc(-c2ccc3nccn3c2)cc1	14µM*	nt	nt	nt
CCN(CC)/[N+]([O-])=N/Oc1ccc([N+](=O)[O-])cc1[N+](=O)[O-]	-1%	nt	nt	nt
Cc1ccn2c(Cc3ccccc3)c(-c3ccccc3)nc2c1	13µM*	nt	nt	nt
O=C(c1ccc(Cl)cc1)c1coc2ccc(O)cc12	4µM*	1%	6%	12%
CC1=C(SCc2ccccc2)C(=O)c2ccccc2C1=O	-108%	nt	nt	15%
CNc1nc(C)c(C(=O)OCc2ccccc2)s1	11µM*	-2%	8%	-3%
CNc1nc(C)c(C(=O)OCC(=O)OC)s1	3%	0%	-2%	-4%
O=C(Cc1c(F)c(F)c(F)c(F)c1F)Nc1nc(-c2ccccc2)cs1	-39%	0%	11µM*	-6%
Nc1cccc2nc3ccccc3cc12	-66%	0%	-21%	?
CCOc1ccc(N(CC(=O)NCCSCc2ccccc2Cl)S(C)(=O)=O)cc1	-4%	0%	4%	3%
COc1ccc(C(=O)/C(=C/N(C)C)S(=O)(=O)c2ccccc2)cc1	3.2µM*	1%	-2%	3%
CCN1C(=O)[C@H]2[C@@H](c3ccc(-c4cccc(Cl)c4)cc3)N[C@@](C)(C(=O)OC)[C@H]2C1=O	-39%	0%	22µM*	0%
O=C(COc1ccccc1)NCC(=O)N/N=C/c1cc(Br)ccc1OCc1ccccc1	-24%	0%	18µM*	6%
CCOc1ccc(/C=C2\CCC(C3CCCC3)C2=O)cc1OC (stereo not drawn)	-18%	-1%	-4%	-3%
c1csc(CSc2nc3ccccc3s2)c1	7.9µM*	0%	8%	nt
O=C(c1ccccc1)c1ccc2c(c1)OCCCO2	1.4µM*	-1%	-1%	3%
SMILES	BRCA1 expr up	B2AR arrestin	Mito fusion yeast	ERG Ets-DNA blk
COC(=O)Cn1c(=NC(=O)c2cc(OC)cc(OC)c2)sc2cc(OC)ccc21	-14%	0%	5%	5%
CC1Cc2cc(S(=O)(=O)N3CCCC(C(=O)N4CCCCC4)C3)ccc2N1C(=O)C1CC1 (stereo not drawn)	3%	-1%	0.32µM*	0%
O=C(NCc1ccncc1)Nc1ccc2c(c1)OCO2	12%	-1%	9%	2%
O=C(Nc1ccc(Cl)c(Cl)c1)c1ccccc1	31%	0%	?	-2%
COc1cc(C(=O)NC2=NCCS2)cc(OC)c1OC	0%	0%	-2%	-3%
CC(=O)N(C)c1ccc(NC(=O)Nc2ccc(Cl)cc2)cc1	11µM*	nt	nt	-15%
COc1ccc2nc3sc(C(=O)NCCN4CCc5ccccc5C4)cc3cc2c1	-5%	1%	0%	18%
Cc1nn(-c2ccccc2)c(C)c1-c1ccccc1O	22%	-2%	2%	4%
Cc1cc(C(C)(C)C)ccc1NC(=O)CC(C)(C)CC(=O)O	13µM*	0%	-5%	4%
COc1ccc(/C=N\NC(=O)C2=NNC(=O)C2C)cc1 (stereo not drawn)	2.8µM*	0%	0%	1%
O=[N+]([O-])c1ccc(/C=N/N2CCCCC2)cc1	10µM*	1%	2%	1%
Cc1ccc2nc(-c3ccccc3)c(Cc3ccccc3C(F)(F)F)n2c1	2.5µM*	nt	nt	nt
C=CCOc1ccc(C(c2c(C(=O)O)[nH]c3ccccc23)c2c(C(=O)O)[nH]c3ccccc23)cc1	-3%	-1%	10%	35µM*
CC(C)(C)C(=O)N1CCN(c2nc3c(F)cccc3s2)CC1	nt	nt	nt	-3%
O=C(c1cccs1)N1CCn2c1nc1ccccc12	2.8µM*	0%	0%	-5%
CN(C)/C=N/C(=S)Nc1ccc(Cl)cc1Cl	5µM*	0%	3%	13%
Cc1cccc(NC(=O)N2CC(=O)Nc3sc4c(c3C2c2ccccc2)CCCC4)c1C (stereo not drawn)	nt	nt	nt	-1%
CCOc1ccccc1CNC(=O)CCCN1C(=O)COc2ccc(C)cc21	nt	nt	nt	1%
Cc1ccc(-c2ccc(=O)n(CCC(=O)NCCc3ccccc3)n2)cc1	35%	nt	nt	-8%
CCC(Nc1ccc(-c2nc(-c3cccnc3)no2)cc1[N+](=O)[O-])c1ccccc1 (stereo not drawn)	0%	nt	nt	2%
CCCN1C(=O)c2[nH]nc(-c3ccccc3O)c2C1c1ccc(OCc2ccccc2)c(OCC)c1 (stereo not drawn)	nt	nt	nt	5%
Cc1cc(Cl)ccc1OCc1nnc(-c2ccccc2C)o1	10µM*	0%	0%	-5%
C#CCNC(=O)/C=C/c1ccc(C)cc1	11µM*	-2%	0%	-1%
CCOC(=O)/C(C#N)=C(C)/C=C1\Sc2ccccc2N1CC	3.2µM*	-1%	8%	6%
CCNC(=S)N/N=C/c1cccc(C)c1	10µM*	0%	-11%	-3%
SMILES	BRCA1 expr up	B2AR arrestin	Mito fusion yeast	ERG Ets-DNA blk
O=C(Nc1ccc2c(c1)CCC2)c1cccc(OC(F)F)c1	2.8µM*	nt	nt	9%
Cc1ccc(C(=O)Oc2oc(-c3ccco3)nc2C=Nc2ccc(Cl)cc2)cc1	2µM*	-1%	2%	13%
COc1cc(OC)c(NC(=O)c2c(C)nn(-c3ccc(C)cc3)c2-n2cccc2)cc1Cl	13%	nt	nt	0%
Cn1c(CO)cnc1SCC(=O)c1ccc(F)cc1	10µM*	0%	-4%	0%
CC1=NN(C(N)=S)C(=O)C1N=Nc1ccc([N+](=O)[O-])cc1 (stereo not drawn)	4%	7.1µM*	-21%	2%
COc1ccc(NC(=O)c2cc3c(=O)n(C)c4cc(Cl)ccc4c3s2)cc1Cl	nt	nt	nt	3%
CCOC(=O)c1ccc2ncc(-c3ccccc3)nc2c1	13µM*	0%	2%	-1%
O=C(NCc1ccccc1Cl)c1ccc(Nc2nc3ccccc3n3nnnc23)cc1	0%	nt	nt	-5%
Cc1ccc(C)c(OCc2cc(C(=O)N3CCOCC3)no2)c1	18µM*	-1%	-4%	17%
CCN(Cc1ccccc1)S(=O)(=O)c1cc(C(=O)Nc2cc(Cl)cc(Cl)c2)ccc1F	nt	nt	nt	3%

Screens (PubChem)
